Source: the supplement of paper PMC7595190
Unmarked numbers belong to inactive results.

Key:
Test in all cases: CellTox Green cytotoxicity fluorescence relative to DMSO vehicle (fold of vehicle RFU); higher = more cell death (loss of membrane integrity), active = 2 or more
CMK = tested on: CMK
In short: (§1)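 MV4-11, CMK and Kasumi-1 cells were plated in 96-well black optical-bottom plates at 4.0 × 10^4 cells per well, and CellTox Green reagent was added at the time of seeding. Single compounds from the Selleckchem apoptosis library were diluted in DMSO and added at final concentrations of 0.01, 0.1 and 1 µM, with 0.1% DMSO as vehicle. Plates were kept at 37 °C and 5% CO2 and read at 24, 48 and 72 h (Ex 485 nm, Em 520 nm). Cytotoxicity reflects loss of membrane integrity and is given as fluorescence relative to the DMSO vehicle, expressed as fold.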

Kasumi-1 = tested on: Kasumi-1
In short: as §1

MV4-11 = tested on: MV4-11
In short: as §1

SMILES | CellTox Green cytotoxicity fluorescence (CMK; 0.01 µM, 24 h) | CellTox Green cytotoxicity fluorescence (CMK; 0.01 µM, 48 h) | CellTox Green cytotoxicity fluorescence (CMK; 0.01 µM, 72 h) | CellTox Green cytotoxicity fluorescence (CMK; 0.1 µM, 24 h) | CellTox Green cytotoxicity fluorescence (CMK; 0.1 µM, 48 h) | CellTox Green cytotoxicity fluorescence (CMK; 0.1 µM, 72 h) | CellTox Green cytotoxicity fluorescence (CMK; 1 µM, 24 h) | CellTox Green cytotoxicity fluorescence (CMK; 1 µM, 48 h) | CellTox Green cytotoxicity fluorescence (CMK; 1 µM, 72 h) | CellTox Green cytotoxicity fluorescence (Kasumi-1; 0.01 µM, 24 h) | CellTox Green cytotoxicity fluorescence (Kasumi-1; 0.01 µM, 48 h) | CellTox Green cytotoxicity fluorescence (Kasumi-1; 0.01 µM, 72 h) | CellTox Green cytotoxicity fluorescence (Kasumi-1; 0.1 µM, 24 h) | CellTox Green cytotoxicity fluorescence (Kasumi-1; 0.1 µM, 48 h) | CellTox Green cytotoxicity fluorescence (Kasumi-1; 0.1 µM, 72 h) | CellTox Green cytotoxicity fluorescence (Kasumi-1; 1 µM, 24 h) | CellTox Green cytotoxicity fluorescence (Kasumi-1; 1 µM, 48 h) | CellTox Green cytotoxicity fluorescence (Kasumi-1; 1 µM, 72 h) | CellTox Green cytotoxicity fluorescence (MV4-11; 0.01 µM, 24 h) | CellTox Green cytotoxicity fluorescence (MV4-11; 0.01 µM, 48 h) | CellTox Green cytotoxicity fluorescence (MV4-11; 0.01 µM, 72 h) | CellTox Green cytotoxicity fluorescence (MV4-11; 0.1 µM, 24 h) | CellTox Green cytotoxicity fluorescence (MV4-11; 0.1 µM, 48 h) | CellTox Green cytotoxicity fluorescence (MV4-11; 0.1 µM, 72 h) | CellTox Green cytotoxicity fluorescence (MV4-11; 1 µM, 24 h) | CellTox Green cytotoxicity fluorescence (MV4-11; 1 µM, 48 h) | CellTox Green cytotoxicity fluorescence (MV4-11; 1 µM, 72 h)
CC1(C)CC[C@]2(NC(=O)C(C)(F)F)CC[C@]3(C)[C@H](C(=O)C=C4[C@@]5(C)C=C(C#N)C(=O)C(C)(C)[C@@H]5CC[C@]43C)[C@@H]2C1 [Omaveloxolone] | 0.972 | 0.97 | 1 | 0.98 | 0.952 | 0.762 | 2.13 (active) | 2.33 (active) | 1.56 | 0.94 | 0.95 | 0.898 | 0.971 | 1 | 0.946 | 1.11 | 1.34 | 1.34 | 0.94 | 0.94 | 0.966 | 0.943 | 0.997 | 1.1 | 1.23 | 2.12 (active) | 2.24 (active)
Fc1ccc(CNc2ncnc3ccc(F)cc23)cc1 [Spautin-1] | 0.96 | 1.08 | 1.16 | 0.971 | 0.943 | 0.916 | 0.983 | 0.967 | 0.917 | 1.03 | 1.04 | 0.987 | 1 | 1 | 0.997 | 1.04 | 1.01 | 1.01 |  |  |  |  |  |  |  |  | 
COc1cccc(-n2c(=O)[nH]c3cc(Cl)n(-c4ccc(-c5cccc(OC)c5O)cc4)c3c2=O)c1 | 0.99 | 0.943 | 1.27 | 0.996 | 0.985 | 0.962 | 0.95 | 0.915 | 0.832 | 0.97 | 0.973 | 1.13 | 0.99 | 0.989 | 0.991 | 0.947 | 0.91 | 0.877 | 0.975 | 0.924 |  | 0.975 | 0.966 | 0.959 | 1.01 | 1 | 1
Nc1cccc2c1CN(C1CCC(=O)NC1=O)C2=O (centres undefined) [Lenalidomide] | 0.938 | 0.942 | 0.905 | 0.932 | 0.929 | 0.898 | 0.948 | 0.969 | 0.783 | 0.986 | 0.897 | 0.88 | 0.951 | 0.933 | 0.915 | 0.986 | 1 | 0.982 |  |  |  |  |  |  |  |  | 
CN(C)CCCCC(=O)Nc1ccc(NC(=S)NC(=O)c2ccc(C(C)(C)C)cc2)cc1 [Tenovin-6] | 0.978 | 0.97 | 0.94 | 1 | 0.991 | 0.973 | 1.01 | 1.03 | 0.875 | 0.99 | 0.965 | 0.966 | 0.947 | 0.912 | 0.879 | 0.958 | 1 | 1.01 |  |  |  |  |  |  |  |  | 
O=C(O)CSc1cc(NS(=O)(=O)c2ccc(Br)cc2)c2ccccc2c1O | 0.973 | 0.966 | 0.955 | 0.961 | 0.961 | 0.969 | 0.984 | 1.03 | 1.03 | 1.05 | 0.997 | 1.01 | 0.985 | 0.972 | 0.997 | 0.98 | 1.03 | 1.08 | 0.99 | 0.983 | 0.99 | 0.988 | 0.985 | 0.989 | 0.983 | 0.997 | 1.03
